For test [1], the target named is Leukocyte tyrosine kinase receptor (Homo sapiens) (UniProt P29376). Conditions: at 1 µM.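 Note: each value is the mean inhibition of LTK.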
The target in test [2] is Tyrosine-protein kinase Lyn (Homo sapiens) (UniProt P07948). Conditions: at 0.1 µM.
The target is the same in test [3]. Conditions: at 1 µM.
The target is the same in test [4]. Conditions: at 0.1 µM. The source holds these as a separate data set.
Test [5] has the same target. The following applies: at 1 µM. The source holds these as a separate data set.
For test [6], the target named is T1, Tyrosine-protein kinase Mer (Homo sapiens) (UniProt Q12866).
T1 sequence (whole entry): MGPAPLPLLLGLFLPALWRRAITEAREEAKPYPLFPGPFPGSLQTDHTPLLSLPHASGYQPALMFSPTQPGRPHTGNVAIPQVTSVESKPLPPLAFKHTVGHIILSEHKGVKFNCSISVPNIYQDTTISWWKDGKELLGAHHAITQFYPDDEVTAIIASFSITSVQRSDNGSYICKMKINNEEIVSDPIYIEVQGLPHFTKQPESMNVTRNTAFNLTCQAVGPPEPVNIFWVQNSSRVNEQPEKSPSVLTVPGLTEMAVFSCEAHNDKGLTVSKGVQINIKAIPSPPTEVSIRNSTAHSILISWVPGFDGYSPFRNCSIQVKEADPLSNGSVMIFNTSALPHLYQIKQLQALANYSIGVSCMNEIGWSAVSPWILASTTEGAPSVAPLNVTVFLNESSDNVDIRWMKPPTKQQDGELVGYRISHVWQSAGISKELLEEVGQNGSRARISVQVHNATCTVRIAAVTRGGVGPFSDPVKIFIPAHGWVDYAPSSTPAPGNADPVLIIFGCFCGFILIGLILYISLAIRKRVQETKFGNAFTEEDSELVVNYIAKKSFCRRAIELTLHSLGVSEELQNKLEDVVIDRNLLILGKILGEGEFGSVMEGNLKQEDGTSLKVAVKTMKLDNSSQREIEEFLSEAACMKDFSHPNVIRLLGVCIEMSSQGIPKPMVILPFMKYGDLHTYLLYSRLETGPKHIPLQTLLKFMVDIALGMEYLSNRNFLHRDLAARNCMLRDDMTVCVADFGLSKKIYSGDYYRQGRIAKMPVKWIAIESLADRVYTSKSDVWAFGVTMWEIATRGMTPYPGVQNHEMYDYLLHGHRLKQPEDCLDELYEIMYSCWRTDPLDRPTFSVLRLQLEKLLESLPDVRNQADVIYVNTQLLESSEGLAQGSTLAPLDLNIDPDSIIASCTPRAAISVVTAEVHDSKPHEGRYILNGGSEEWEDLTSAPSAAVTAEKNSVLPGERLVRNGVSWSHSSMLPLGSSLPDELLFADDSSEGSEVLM
Conditions: at 0.1 µM.

For test [7], the target named is T1, Tyrosine-protein kinase Mer (Homo sapiens). The following applies: at 1 µM.
The target of test [8] is Hepatocyte growth factor receptor (Homo sapiens) (UniProt P08581). The following applies: at 0.1 µM.
Sequence of Hepatocyte growth factor receptor (Homo sapiens) (P08581 whole entry): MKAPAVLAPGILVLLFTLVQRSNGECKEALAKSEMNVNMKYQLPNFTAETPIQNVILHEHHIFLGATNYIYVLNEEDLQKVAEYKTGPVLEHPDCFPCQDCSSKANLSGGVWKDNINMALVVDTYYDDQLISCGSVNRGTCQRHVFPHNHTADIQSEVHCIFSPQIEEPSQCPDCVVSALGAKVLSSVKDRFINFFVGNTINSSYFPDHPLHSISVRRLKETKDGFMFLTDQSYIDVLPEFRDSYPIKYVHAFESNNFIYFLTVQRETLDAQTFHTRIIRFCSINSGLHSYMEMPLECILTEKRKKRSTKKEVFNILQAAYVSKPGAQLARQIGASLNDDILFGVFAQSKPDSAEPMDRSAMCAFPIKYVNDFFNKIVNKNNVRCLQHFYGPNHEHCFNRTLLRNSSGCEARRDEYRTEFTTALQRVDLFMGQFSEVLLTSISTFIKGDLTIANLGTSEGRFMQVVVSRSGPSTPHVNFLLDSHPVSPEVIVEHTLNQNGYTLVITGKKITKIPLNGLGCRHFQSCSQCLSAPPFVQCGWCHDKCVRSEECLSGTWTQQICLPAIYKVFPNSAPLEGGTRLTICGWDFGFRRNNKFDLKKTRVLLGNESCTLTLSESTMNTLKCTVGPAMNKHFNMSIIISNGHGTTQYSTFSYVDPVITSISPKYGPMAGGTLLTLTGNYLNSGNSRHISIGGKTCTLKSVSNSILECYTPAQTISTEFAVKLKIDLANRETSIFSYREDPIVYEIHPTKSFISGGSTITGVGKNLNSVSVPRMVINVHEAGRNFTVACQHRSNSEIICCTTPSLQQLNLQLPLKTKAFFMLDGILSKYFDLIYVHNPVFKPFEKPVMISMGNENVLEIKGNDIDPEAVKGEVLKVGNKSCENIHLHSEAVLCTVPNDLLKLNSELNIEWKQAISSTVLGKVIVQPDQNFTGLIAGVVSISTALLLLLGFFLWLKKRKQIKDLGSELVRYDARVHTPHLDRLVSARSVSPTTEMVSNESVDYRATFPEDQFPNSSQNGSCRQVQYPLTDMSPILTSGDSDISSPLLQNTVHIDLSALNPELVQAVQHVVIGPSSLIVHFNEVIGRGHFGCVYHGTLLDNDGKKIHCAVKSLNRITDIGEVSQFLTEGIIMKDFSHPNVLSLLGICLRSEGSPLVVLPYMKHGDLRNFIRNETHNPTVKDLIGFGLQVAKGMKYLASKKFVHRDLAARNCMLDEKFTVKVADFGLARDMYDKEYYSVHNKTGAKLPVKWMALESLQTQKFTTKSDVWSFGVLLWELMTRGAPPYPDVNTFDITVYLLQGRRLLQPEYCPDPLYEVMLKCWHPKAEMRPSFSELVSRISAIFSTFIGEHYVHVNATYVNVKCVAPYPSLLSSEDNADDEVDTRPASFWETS
Test [9] shares this target. The following applies: at 1 µM.
The target of test [10] is T2, Muscle, skeletal receptor tyrosine-protein kinase (Homo sapiens) (UniProt O15146).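 Note: values are mean inhibition of MuSK from the GSK PKIS kinase screening panel.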
T2 sequence (whole entry): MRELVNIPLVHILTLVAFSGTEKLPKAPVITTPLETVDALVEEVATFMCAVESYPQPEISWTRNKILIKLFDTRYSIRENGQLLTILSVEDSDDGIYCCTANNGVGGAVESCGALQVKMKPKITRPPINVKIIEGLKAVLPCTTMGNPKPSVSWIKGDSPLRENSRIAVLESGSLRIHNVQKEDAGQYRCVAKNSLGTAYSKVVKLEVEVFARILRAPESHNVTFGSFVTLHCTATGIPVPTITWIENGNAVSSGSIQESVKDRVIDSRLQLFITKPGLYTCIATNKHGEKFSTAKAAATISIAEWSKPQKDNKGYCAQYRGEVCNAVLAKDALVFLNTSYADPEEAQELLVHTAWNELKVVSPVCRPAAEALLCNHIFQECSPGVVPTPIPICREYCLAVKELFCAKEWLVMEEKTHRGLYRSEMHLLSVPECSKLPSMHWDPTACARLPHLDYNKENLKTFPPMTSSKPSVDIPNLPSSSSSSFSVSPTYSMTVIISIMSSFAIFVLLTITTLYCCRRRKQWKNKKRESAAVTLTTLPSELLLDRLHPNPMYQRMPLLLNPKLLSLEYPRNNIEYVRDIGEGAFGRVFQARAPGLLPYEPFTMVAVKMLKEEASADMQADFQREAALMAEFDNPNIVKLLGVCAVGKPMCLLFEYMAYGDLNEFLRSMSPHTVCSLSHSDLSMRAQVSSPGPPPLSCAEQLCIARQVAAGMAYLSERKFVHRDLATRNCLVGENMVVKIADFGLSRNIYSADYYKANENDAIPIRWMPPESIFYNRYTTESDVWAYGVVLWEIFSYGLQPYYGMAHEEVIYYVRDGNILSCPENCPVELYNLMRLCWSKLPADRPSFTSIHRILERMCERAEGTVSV
Conditions: at 0.1 µM.

Structures are written as SMILES.

One may read the inhibition as the change of the read-out against control, counted positive when it falls.

Sequence of Leukocyte tyrosine kinase receptor (Homo sapiens) (P29376 whole entry): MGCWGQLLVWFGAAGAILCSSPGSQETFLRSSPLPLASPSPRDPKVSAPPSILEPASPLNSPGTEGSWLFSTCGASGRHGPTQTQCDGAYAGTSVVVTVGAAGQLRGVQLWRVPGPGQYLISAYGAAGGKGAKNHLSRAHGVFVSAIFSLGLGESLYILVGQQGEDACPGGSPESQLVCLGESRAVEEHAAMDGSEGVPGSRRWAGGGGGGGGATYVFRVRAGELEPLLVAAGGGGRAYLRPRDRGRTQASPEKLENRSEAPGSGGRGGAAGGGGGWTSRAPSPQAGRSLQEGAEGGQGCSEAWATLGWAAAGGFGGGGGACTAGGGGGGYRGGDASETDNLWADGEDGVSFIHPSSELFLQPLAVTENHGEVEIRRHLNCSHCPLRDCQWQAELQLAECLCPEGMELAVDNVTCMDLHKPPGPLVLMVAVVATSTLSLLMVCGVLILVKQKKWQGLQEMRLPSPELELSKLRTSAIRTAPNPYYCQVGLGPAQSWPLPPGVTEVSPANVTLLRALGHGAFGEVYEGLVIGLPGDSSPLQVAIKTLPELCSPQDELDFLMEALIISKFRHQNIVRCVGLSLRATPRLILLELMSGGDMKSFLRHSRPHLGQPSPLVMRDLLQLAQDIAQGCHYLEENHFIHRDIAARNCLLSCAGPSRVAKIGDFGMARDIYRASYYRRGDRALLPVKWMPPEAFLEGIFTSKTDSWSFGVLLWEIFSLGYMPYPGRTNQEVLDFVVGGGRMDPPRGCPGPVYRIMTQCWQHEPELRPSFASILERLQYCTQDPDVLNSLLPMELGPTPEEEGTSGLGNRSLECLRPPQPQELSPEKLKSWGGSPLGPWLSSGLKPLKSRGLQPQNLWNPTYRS
Sequence of Tyrosine-protein kinase Lyn (Homo sapiens) (P07948 2-512 limits assumed): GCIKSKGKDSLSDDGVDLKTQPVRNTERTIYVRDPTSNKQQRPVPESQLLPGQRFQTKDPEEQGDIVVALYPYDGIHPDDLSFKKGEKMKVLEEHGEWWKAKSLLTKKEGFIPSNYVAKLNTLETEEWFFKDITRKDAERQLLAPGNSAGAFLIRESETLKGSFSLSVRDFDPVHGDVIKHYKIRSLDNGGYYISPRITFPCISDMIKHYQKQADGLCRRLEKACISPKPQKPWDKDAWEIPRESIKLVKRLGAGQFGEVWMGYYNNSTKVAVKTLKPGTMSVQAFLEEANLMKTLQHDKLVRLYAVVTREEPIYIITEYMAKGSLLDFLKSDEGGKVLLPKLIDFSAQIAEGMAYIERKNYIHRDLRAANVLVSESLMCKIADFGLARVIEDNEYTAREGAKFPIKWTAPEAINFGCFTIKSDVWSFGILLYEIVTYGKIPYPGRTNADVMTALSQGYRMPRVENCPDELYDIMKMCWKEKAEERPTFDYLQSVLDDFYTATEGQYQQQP

For the molecule `COC(=O)c1ccc2c(c1)C(=Cc1cc(Br)c(O)c(Br)c1)C(=O)N2`, the inhibition in test [1] stood at 34%; in test [2], 3.81%; in [3], 17.1%; in test [4] it was 2.84%; in test [5] it was 12.9%; in [6], 1.09%. The inhibition in [7] turned out to be 2.17%; in test [8], 2.4%; in [9] it was 8.25%; in [10] it was 3%.

For the molecule `COc1cc2ncnc(Nc3ccc4c(cnn4Cc4ccccc4)c3)c2cc1OC`, the inhibition in [1] was determined as 2.45%; in [2], 10.4%; in test [3], 46.1%; in test [4] it was 7.01%; in [5], 40.7%; in test [6], 7%. The inhibition in test [7] stood at 45.5%; in test [8] it was 2.31%; in [9], 4.07%; in test [10], 3.2%.

On to `CN(C)C(=O)O[C@@H]1CN[C@@H](C#Cc2cc3ncnc(Nc4ccc(OCc5cccc(F)c5)c(Cl)c4)c3s2)C1`, for which the inhibition in test [1] is 0.68%; in test [2], 0.77%; in test [3], 2.73%; in test [4] it was 0.28%; in test [5] it was 1.62%; in [6], -0.95%. For the same molecule, the inhibition in test [7] was 2.89%; in test [8], 5.31%; in [9] it was 0.32%; in [10], -0.25%.

Take `Cc1ccc(O)cc1Nc1ccnc2ccc(S(C)(=O)=O)cc12`: the inhibition in test [1] amounted to 10.2%; in [2], 93.2%; in [3] it was 96.7%; in test [4], 91.9%; in test [5], 96.2%; in [6], 3.15%. The inhibition is 4.83% in test [7], 5.51% in test [8], -0.38% in test [9] and 2.4% in [10].

For `NS(=O)(=O)c1ccc(-c2cc3ccncc3cc2OCc2ccccc2)cc1`, the inhibition was 14.8% in [1]; 5.43% in [2]; 8.06% in test [3]; 4.33% in test [4]; 5.23% in [5]; 0.4% in test [6]. Also, the inhibition in [7] is 1.77%; in test [8], 9.74%; in test [9] it was 5.85%; in [10], 1.45%.

On to `CCn1c(-c2nonc2N)nc2ccc(F)cc21`, for which the inhibition is 5.25% in [1]; 7.21% in [2]; 9.59% in test [3]; 3.75% in [4]; 5.9% in test [5]; 1.51% in test [6]. Besides, the inhibition in [7] turned out to be 3.19%; in [8], 8.56%; in test [9], 9.65%; in [10], 2.27%.

For `COc1cccc(-n2ncc3c(N/N=C/c4ccc(C)cc4)ncnc32)c1`, the inhibition in test [1] was found to be 8.61%; in test [2], 9.2%; in test [3] it was 23.2%; in test [4], 5.91%; in [5], 18.6%; in test [6] it was 2.65%. The inhibition in [7] is 4.53%; in test [8] it was -2.1%; in [9], 7.4%; in [10], 6.89%.

Turning to `Cc1cc(-c2ccccn2)cc(C)c1/C=C/c1cncc(-c2nn[nH]n2)c1`, the inhibition was 4.93% in [1]; 3.33% in test [2]; 14% in test [3]; 0.35% in [4]; 9.56% in test [5]; -0.39% in [6]. The inhibition in test [7] was 3.73%; in [8] it was 2.88%; in test [9], 4.32%; in test [10], 3.02%.

On to `O=S(=O)(CCOCc1ccc(-c2ccc3ncnc(Nc4ccc(OCc5cccc(F)c5)c(Cl)c4)c3c2)o1)c1ccccc1`, for which the inhibition was 3.13% in test [1]; 1.13% in [2]; 2.54% in test [3]; -1.61% in test [4]; -0.4% in test [5]; -1.18% in [6]. The inhibition stood at 6.22% in [7], 0.79% in [8], 8.46% in test [9] and 4.67% in test [10].

Consider `Cc1cc(O)cc(C)c1/C=C/c1cncc(C(=O)N(C)C)c1`, for which the inhibition in [1] came to 3.38%; in [2], 4.08%; in test [3], 7.54%; in test [4], 3.61%; in [5] it was 6.35%; in test [6], 1.7%. In addition, the inhibition is 8.23% in test [7], 1.87% in [8], 10.9% in [9] and 8.6% in test [10].

Consider `CS(=O)(=O)Nc1cccc(-c2ccc3c(NC(=O)C4CC4)n[nH]c3c2)c1`, for which the inhibition in test [1] was 1.06%; in test [2], 1.17%; in test [3], 1.49%; in test [4] it was 0.4%; in [5] it was -0.21%; in test [6], 1.36%. Further, the inhibition in [7] came out at 1.01%; in test [8], 5.25%; in test [9] it was 1.91%; in test [10] it was 0.75%.

With `CN(c1ccc(NC(=O)Nc2ccc(OC(F)(F)F)cc2)cc1)c1ccnc(Nc2cccc(S(N)(=O)=O)c2)n1`, the inhibition was 6.43% in [1]; 39.9% in [2]; 83.2% in test [3]; 37.1% in [4]; 83.6% in test [5]; 5.5% in test [6]. The inhibition in [7] amounted to 49.2%; in test [8] it was 34.4%; in test [9], 64.9%; in test [10], 8.36%.

With `C[C@@H](Oc1cc(-n2cnc3ccc(OC[C@@H](O)CO)cc32)sc1C(N)=O)c1ccccc1Cl`, the inhibition was 3.54% in test [1]; -0.6% in test [2]; 3.84% in test [3]; -0.83% in test [4]; 2.72% in test [5]; 5.8% in test [6]. In addition, the inhibition was 3.84% in test [7], -4.12% in test [8], -4.35% in test [9] and 9.09% in test [10].

As for `Cc1ccc(Nc2ccnc(Nc3cccc(C(N)=O)c3)n2)cc1O`, the inhibition in [1] worked out at 15.9%; in test [2], 61.2%; in test [3], 90.5%; in test [4], 56.5%; in test [5], 88.8%; in [6] it was 1.3%. The inhibition turned out to be 11.7% in [7], 5.11% in test [8], 6.87% in test [9] and 5.89% in [10].

Take `CN(C)CCCn1c(-c2nonc2N)nc2cnccc21`: the inhibition was determined as 2.08% in [1]; 4.87% in test [2]; 6.51% in test [3]; 3.03% in [4]; 2.22% in test [5]; 2.17% in [6]. The inhibition in test [7] was 1.41%; in [8] it was 6.53%; in test [9], 5.18%; in [10] it was -0.43%.

Take `COc1cc(/C=N/Nc2ncnc3c2cnn3C(C)C)ccc1O`: the inhibition was found to be 3.76% in [1]; 15.2% in test [2]; 58.5% in [3]; 11.2% in test [4]; 52.7% in test [5]; 3.4% in [6]. Further, the inhibition in test [7] amounted to 20.7%; in [8], 4.44%; in test [9], 5.86%; in test [10], 11.6%.

`COC(=O)c1cncc(/C=C/c2c(C)cc(O)cc2C)c1`: the inhibition in test [1] was found to be 4.87%; in test [2] it was 12.3%; in test [3], 46.2%; in test [4] it was 7.81%; in [5], 41.9%; in test [6] it was 0.09%. For the same molecule, the inhibition is 2.53% in [7], 1.79% in test [8], 11.5% in test [9] and 2.48% in [10].

The values above are taken from ChEMBL document CHEMBL1961873, “Compounds: GSK PKIS; Assays: Nanosyn kinase panel” (2012).
